Compound activity deposited in PubChem BioAssay by several laboratories.
An excerpt weighted towards active compounds, which were near 1.3% of everything screened.
COUP-TFII inh: NR2F2 transcriptional activity inhibitors, primary screen, cell-based, luciferase reporter, HEK293T, luminescence; COUP transcription factor 2 (Homo sapiens), P24468; HEK293T NGFI-A luciferase reporter; inhibition, % at 8.6 µM; actives 0.7% (n = 370,000); AID 686940, 2013;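 active means inhibition above a per-plate cutoff, mean inhibition of test wells between control levels plus 3 SD, cut at about 38% in these data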;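 further: cells cotransfected with COUP-TFII expression vector driving the NGFI-A reporter; 0% = median of COUP-TF2 test wells and 100% = reporter-only cells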
Gli-Sufu antag: Gli-Sufu pathway antagonists, primary screen, luciferase luminescence, Sufu-KO-LIGHT cells, uHTS; actives 0.74% (n = 340,000); inhibition, % at 5 µM; Sufu-KO-LIGHT fibroblasts, Gli luciferase reporter luminescence;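 active means inhibition above about 55%, limit read from the data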;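 further: 0% = DMSO-treated cells and 100% = wells with medium but no cells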
NCOA1 inh: SRC1 coactivator transcriptional activity inhibitors, primary screen, cell-based, luminescence; Nuclear receptor coactivator 1 (Homo sapiens), Q15788; inhibition, % at 3.6 µM; HEK293 GAL4-SRC1 luciferase reporter; AID 588354, 2011; actives 0.12% (n = 360,000);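 active means inhibition above the campaign mean plus 3 SD, with each screening campaign given its own cutoff, cut at about 60% in these data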;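 further: 0% = DMSO treated cells and 100% = gossypol at 36 µM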
SRC2 inh: inhibition of GAL4-SRC2 driven luciferase reporter, primary screen, SRC2 inhibitor project, cell-based, luminescence. HEK293 GAL4-SRC2 luciferase reporter. Nuclear receptor coactivator 2 (Homo sapiens), Q15596. inhibition, % at 9 µM. actives 0.17% (n = 370,000);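 active means inhibition above the mean inhibition of all tested compounds plus 3 SD, set per campaign, cut at about 52% in these data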;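 further: 0% = DMSO treated cells and 100% = cells given Gossypol at 36 µM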
NCOA3 inh: SRC3 coactivator transcriptional activity inhibitors, primary screen, cell-based, luminescence; actives 0.17% (n = 360,000); Nuclear receptor coactivator 3 (Homo sapiens), Q9Y6Q9; HEK293 GAL4-SRC3 luciferase reporter; inhibition, % at 3.6 µM;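 active means inhibition above a per-campaign cutoff, the mean of all compounds plus 3 SD, cut at about 60% in these data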;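 further: 0% = DMSO-treated cells and 100% = gossypol-treated cells at 36 µM; higher means less SRC3-driven luciferase light from the GAL4 reporter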
NR5A2 inv ag: LRH-1 (NR5A2) inverse agonists, primary screen, cell-based, luminescence, HEK293T, StAR-luciferase reporter | inhibition, % at 3.6 µM | Nuclear receptor subfamily 5 group A member 2 (Homo sapiens), O00482 | LRH-1 transfected, 24 h | actives 0.13% (n = 360,000);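 active means inhibition above the mean inhibition of all tested compounds plus 3 SD, cut at about 73% in these data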;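 further: 0% = DMSO wells and 100% = reporter-only cells lacking LRH-1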
Gli antag conf: Gli-SUFU pathway antagonists, confirmation, single concentration, luciferase luminescence, Sufu-KO-LIGHT cells; actives 40% (n = 2,500); shares compounds with Gli-Sufu antag; inhibition, % at 5 µM; Gli luciferase reporter;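 active means mean inhibition at 5 µM reaching about 45%, limit read from the data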;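 further: plate controls were DMSO-treated cells for no effect and wells lacking cells for full effect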
Gli cytotox: cytotoxicity in Sufu-KO-LIGHT cells, confirmation, cytotoxicity control for Gli-SUFU antagonist project, cell-based, ATP luminescence, single concentration | shares compounds with Gli-Sufu antag | cytotoxicity, % at 5 µM | actives 32% (n = 2,500) | AID 651994, 2013;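 active means mean cytotoxicity at 5 µM above about 25%, limit read from the data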;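 further: cells exposed to compound overnight for roughly 16 to 18 hours; plate controls were DMSO wells with cells for no effect and medium without cells for full effect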
Wnt3a cs: Wnt3a reporter signal inhibition, confirmation, counter-screen for Gli-SUFU antagonist project, Wnt-LIGHT cells, luminescence, single concentration; shares compounds with Gli-Sufu antag; Wnt3a-driven luciferase reporter; inhibition, % at 6.25 µM; actives 20% (n = 2,500);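 active means mean inhibition above about 25%, limit read from the data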
VP16 Luc counter: Gal4-VP16 luciferase reporter inhibitors, counter-screen for COUP-TFII antagonist project, cell-based, luminescence, HEK293. inhibition, % at 8.5 µM. AID 687007, 2013. actives 25% (n = 2,500). shares compounds with COUP-TFII inh; in the data active means inhibition above about 13%
NR2F2 inh conf: NR2F2 transcriptional activity inhibitors, confirmation, cell-based, luciferase reporter, HEK293, triplicate; shares compounds with COUP-TFII inh; HEK293 NGFI-A luciferase reporter, luminescence; inhibition, % at 8.5 µM; actives 45% (n = 2,500); AID 687008, 2013;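 active means mean inhibition over three repeats above a set limit taken from the earlier primary screen, cut at about 38% in these data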;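 further: 100% = cells given the luciferase reporter alone without the COUP-TF2 vector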
Numbers without * were called inactive; . = not tested or not shown; ! = repeats disagree.

SMILES | COUP-TFII inh | Gli-Sufu antag | NCOA1 inh | SRC2 inh | NCOA3 inh | NR5A2 inv ag | Gli antag conf | Gli cytotox | Wnt3a cs | VP16 Luc counter | NR2F2 inh conf
Cc1nc2sccn2c1-c1csc(NCc2ccccc2)n1 | 38* | 56* | 17 | 22 | 17 | 18 | 50* | 22 | 16 | -16 | 21
Cc1c(C(=O)N2CCOCC2)c(S(=O)(=O)Nc2ccccc2F)c(C)n1C | 2 | 9 | -4 | 8 | 20 | 0 | . | . | . | . | .
CCC(C(=O)Nc1ccc2c(c1)OCCO2)n1c(=O)[nH]c2ccccc2c1=O (stereo not drawn) | -3 | 53 | 14 | 21 | 14 | -5 | 23 | -8 | 48* | . | .
O=c1c2ccccc2cnn1CCOc1ccccc1 | 37 | 59* | -6 | 16 | 36 | -52 | 38 | 18 | 95* | . | .
COCCCNc1nc2c(c(=O)n(C)c(=O)n2C)n1Cc1cccc(OC)c1 | 1 | 19 | -5 | -10 | -33 | -7 | . | . | . | . | .
CC(C)(C)C(=O)Nc1ccc(N=Nc2ccccc2)cc1 | 66* | 64* | 52 | 46 | 51 | 38 | 54* | 60* | 82* | -9 | 60*
Cc1cn2c(-c3ccncc3)nnc2s1 | 12 | 54 | 4 | -15 | 3 | -11 | 24 | 21 | 7 | . | .
O=C(NC1CCCCCCC1)c1cc(COc2ccc3ncccc3c2)on1 | 62* | 73* | 24 | 31 | 35 | 42 | 73* | 28* | -12 | 2 | 63*
COc1ccc(-c2cn(-c3ccccc3)c3[n+]2CCS3)cc1 | 50* | 81* | 22 | 14 | 34 | 44 | 82* | 33* | 30* | 4 | 34
N#C/C(=C/c1ccc(N2CCCC2)c([N+](=O)[O-])c1)c1nc2ccccc2[nH]1 | -4 | -30 | -22 | -7 | -16 | -28 | . | . | . | . | .
CCCCCn1ccc(=N)cc1 | 37 | 24 | -7 | 16 | 9 | -7 | . | . | . | . | .
Cc1cc(Cl)ccc1OCCCC(=O)NO | 52* | -12 | 10 | 36 | 25 | -33 | . | . | . | -6 | 47*
COC(=O)[C@]12C[C@H](CC(=O)NCC3CCCCC3)C(=O)N(CCc3ccc(OC)c(OC)c3)C1=C[C@H](C(C)C)O[C@@H]2C1CC1 | -1 | . | . | -10 | . | . | . | . | . | . | .
C[n+]1c2n(c3ccccc31)N=C(c1ccccc1)CS2 | 40* | 60* | 1 | 14 | 18 | 29 | 72* | 28* | -13 | -1 | 47*!
CC(=O)c1c(C)[nH]c(C(=O)OCC(=O)Nc2cccc(S(=O)(=O)N3CCCC3)c2)c1C | 66* | 58* | 36 | 19 | 41 | 46 | 53* | 14 | -20 | -15 | 36
NCCNC(=O)c1c(NC(=O)c2ccccc2)sc2c1CCCC2 | -5 | 1 | -32 | -45 | -36 | -14 | . | . | . | . | .
CCN(CC)S(=O)(=O)c1ccc(NC(=O)Cn2c(=O)oc3ccccc32)cc1 | -17 | 31 | -8 | -25 | -24 | 5 | . | . | . | . | .
Cc1nn(-c2ccccc2)c2sc(C(=O)NCC3CCCO3)cc12 (stereo not drawn) | 20 | . | . | -13 | . | . | . | . | . | . | .
Cn1nc(C(C)(C)C)cc1C(=O)NCc1ccc(N2CCCC2=O)cc1 | 69* | 81* | 15 | 18 | 38 | 35 | 77* | 36* | 42* | -1 | 52*
COc1cc(C(=O)Oc2ccccc2/C=N/NC(=O)c2ccc(Cl)cc2)cc(OC)c1OC | -24 | 54 | -18 | -7 | 13 | -43 | 29 | 24 | -161 | . | .
Cc1ccc(N(CC(=O)NC2CCCCC2)S(=O)(=O)c2c(C)noc2C)cc1 | 1 | 50 | 18 | 16 | 0 | -12 | 14 | 18 | -35 | . | .
O=C1NC(c2ccc(Br)cc2)c2c(-c3ccccc3)n[nH]c21 (stereo not drawn) | -2 | . | . | -17 | . | . | . | . | . | . | .
Cc1cc(Nc2cc(Cl)cc(Cl)c2)cc(=O)n1-c1cc(Cl)cc(Cl)c1 | -8 | . | . | 4 | . | . | . | . | . | . | .
COc1ccc(C/C(N)=N/n2cnnc2)cc1 | 9 | 0 | -18 | -17 | -15 | -1 | . | . | . | . | .
Nc1nonc1C(=O)NCCNCc1cc(Br)ccc1OCc1ccccc1F | 66* | 51 | 3 | 17 | 15 | 12 | 44 | 34* | 2 | 19* | 26
SMILES | COUP-TFII inh | Gli-Sufu antag | NCOA1 inh | SRC2 inh | NCOA3 inh | NR5A2 inv ag | Gli antag conf | Gli cytotox | Wnt3a cs | VP16 Luc counter | NR2F2 inh conf
CCNC(=O)C(=O)NCC(c1cccs1)S(=O)(=O)c1ccc(C)cc1 (stereo not drawn) | 1 | 52 | -8 | 8 | 7 | -8 | 12 | 6 | 0 | . | .
CCC(C)(C)n1nnnc1C(c1cc2cc(OC)ccc2[nH]c1=O)N1CCc2ccccc21 (stereo not drawn) | 8 | 17 | -33 | 11 | 13 | 12 | . | . | . | . | .
COc1ccc(CN(C)C(=O)COC(=O)c2c(-c3ccccc3Cl)noc2C)cc1 | -15 | 55 | 4 | -8 | 7 | 3 | 22 | 1 | 0 | . | .
Cc1ccc(Cl)cc1S(=O)(=O)N1CCC(C(=O)NC2CCN(Cc3ccccc3)CC2)CC1 | 38* | 53 | 13 | 16 | 16 | 9 | 24 | 7 | -1 | 5 | 44*
CCOc1ccc(OCc2ccc(C(=O)NN=Cc3ccc[nH]3)cc2)cc1 | 73* | 80* | -5 | -28 | 53 | 86* | 80* | 18 | -21 | -4 | 71*
CCOC(=O)N1CCN(C(=O)c2cc(COc3ccc4ncccc4c3)on2)CC1 | 58* | 67* | 3 | 30 | 12 | 27 | 51* | 23 | 23 | -1 | 46*
O=C(NCc1ccccc1)C1=C[C@H](C2CCCCC2)C[C@H](OCCCCO)O1 | 5 | 7 | 6 | 15 | 15 | -22 | . | . | . | . | .
